The results in this text go back to PubChem BioAssay (Tox21).

Inconclusive results are not listed. The source made the active and inactive calls. Unless noted, calls follow the shape of the full dose curve.
% is scaled to controls: 0 for no effect and ±100 for the full control effect.

One experiment can be described thus: qHTS assay to identify small molecule agonists of the hypoxia (HIF-1) signaling pathway - cell viability counter screen (AID 1224844). Also: nearly all actives have a fitted effect of over 50% in size. Particulars: HRE-bla ME-180 viability, CellTiter-Glo luminescence, 17 h; series mostly up to 76.8 µM; activity change, negative = cytotoxicity: at the top concentration. Put shortly:
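ME-180 HRE-bla cells, 2,000/well, 0.5% dialyzed FBS; 5 hr settle, 17 hr compound at 37C/5% CO2; CCF4-AM reporter read first, then CellTiter-Glo luminescence after 30 min RT.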
With `CNC(=O)N(c1ccccc1)c1ccccc1`, the “activity change, negative = cytotoxicity” value is 3.35% (inactive).

`CC1(C)C(=O)N(Br)C(=O)N1Cl`: the “activity change, negative = cytotoxicity” value is -7.55% (inactive).

In the case of `CCCCCCCCSCCO`, the “activity change, negative = cytotoxicity” value is 14.6% (inactive).

As to `CC#N`, the “activity change, negative = cytotoxicity” value was 7% (inactive).

`NC(=O)Nc1ccc(Cl)cc1`: the “activity change, negative = cytotoxicity” value is 4.15% (inactive).

For the molecule `OC/C(Br)=C(\Br)CO`, the “activity change, negative = cytotoxicity” value is 5.53% (inactive).

Turning to `CC1=CC(=O)CC(C)(C)C1(O)/C=C/C(C)=C\C(=O)O` (stereo not drawn), the “activity change, negative = cytotoxicity” value is 2.9% (inactive).

Turning to `CCCOC(=O)c1ccc(N)cc1`, the “activity change, negative = cytotoxicity” value was 1% [at 35.3 µM] (inactive).

In the case of `CCCCC(CC)CNCC(CC)CCCC` (stereo not drawn), the “activity change, negative = cytotoxicity” value was 3.76% (inactive).

As to `O=C(CCC1CCN(Cc2ccccc2)CC1)c1ccc2c(c1)NCCCC2`, the “activity change, negative = cytotoxicity” value was -6.47% [at 35.3 µM] (inactive).

On to `CC(=O)OCC(=O)[C@H]1CC[C@H]2[C@@H]3CCC4=CC(=O)CC[C@]4(C)[C@H]3CC[C@]12C`, for which the “activity change, negative = cytotoxicity” value is -1.78% [at 35.3 µM] (inactive).

Take `COC(=O)c1cc(Cl)ccc1NS(=O)(=O)C(F)(F)F`: the “activity change, negative = cytotoxicity” value was 10.9% [at 35.3 µM] (inactive).

On to `CC(=O)CC(c1ccc([N+](=O)[O-])cc1)c1c(O)c2ccccc2oc1=O` (stereo not drawn), for which the “activity change, negative = cytotoxicity” value is -3.85% [at 35.3 µM] (inactive).

For the molecule `CCOC(=O)c1ccccc1OC`, the “activity change, negative = cytotoxicity” value was -13.9% (inactive).

For the molecule `c1cnc2c(n1)CCCC2`, the “activity change, negative = cytotoxicity” value was -1.58% (inactive).

As to `CO[C@H]1O[C@H](CO)[C@@H](O)[C@H](O)[C@H]1O`, the “activity change, negative = cytotoxicity” value is 2.33% (inactive).

For the molecule `O=C(/C=C/c1ccccc1)OCCCc1ccccc1`, the “activity change, negative = cytotoxicity” value is -0.598% (inactive).

`C=CCCCCCCCCCCCCCCCC`: the activity change, negative = cytotoxicity is 3.26% [at 6.97 µM] (inactive).

Consider `CCCCC(=O)O[C@]1(C(=O)CO)CC[C@H]2[C@@H]3CCC4=CC(=O)CC[C@]4(C)[C@H]3[C@@H](O)C[C@@]21C`, for which the “activity change, negative = cytotoxicity” value is -27.4% [at 35.3 µM] (inactive).

For `NC(=O)N(O)[C@@H]1C=C[C@H](Oc2cccc(Oc3ccc(F)cc3)c2)C1`, the “activity change, negative = cytotoxicity” value was 7.42% (inactive).

Consider `CC1CC(O)CC(C)(C)C1` (stereo not drawn), for which the “activity change, negative = cytotoxicity” value is -11% (inactive).

As for `N#C[C@@H]1C[C@@H]2C[C@@H]2N1C(=O)[C@@H](N)C12CC3CC(CC(O)(C3)C1)C2`, the “activity change, negative = cytotoxicity” value was 1.88% [at 35.3 µM] (inactive).

Regarding `O=Cc1c(Cl)cccc1Cl`, the “activity change, negative = cytotoxicity” value is 7.56% (inactive).

In the case of `CC1(C)O[C@@H]2C[C@H]3[C@@H]4CCC5=CC(=O)C=C[C@]5(C)[C@H]4[C@@H](O)C[C@]3(C)[C@]2(C(=O)CO)O1`, the “activity change, negative = cytotoxicity” value was -22.6% [at 35.3 µM] (inactive).

Consider `CCCCCCCCCCCCCCCCBr`, for which the activity change, negative = cytotoxicity was -1.79% [at 15.8 µM] (inactive).

As for `CCCCCCOC(=O)C(C)C`, the “activity change, negative = cytotoxicity” value was -10.3% (inactive).

Turning to `COC(=O)c1cc(S(N)(=O)=O)ccc1OC`, the “activity change, negative = cytotoxicity” value was -2.48% [at 35.3 µM] (inactive).

For `C=CC(C)(O)CCCC(C)CCCC(C)CCCC(C)C` (stereo not drawn), the “activity change, negative = cytotoxicity” value was 8.48% (inactive).

On to `CN1C(=O)CC(C)(c2ccccc2)C1=O` (stereo not drawn), for which the “activity change, negative = cytotoxicity” value is 8.29% [at 35.3 µM] (inactive).

For `C[C@]12CCC(=O)C=C1C=C[C@@H]1[C@@H]2CC[C@@]2(C)[C@H]1CC[C@@]21CCC(=O)O1`, the “activity change, negative = cytotoxicity” value was 12.9% [at 35.3 µM] (inactive).

As for `Cc1occc1C(=O)Nc1ccc(C(=O)N2CCC(F)(F)/C(=C\C(=O)N3CCC(N4CCCCC4)CC3)c3ccccc32)cc1`, the “activity change, negative = cytotoxicity” value was -20.2% [at 35.3 µM] (inactive).

On to `CCCC1C(CC)=CC(CC)=CN1c1ccccc1` (stereo not drawn), for which the “activity change, negative = cytotoxicity” value was 8.52% (inactive).

Consider `CC(=O)[C@H]1CC[C@H]2[C@@H]3C[C@H](C)C4=CC(=O)CC[C@]4(C)[C@H]3[C@@H](O)C[C@]12C`, for which the “activity change, negative = cytotoxicity” value is -9.62% [at 35.3 µM] (inactive).

As for `C=CC(=C)CCCC(C)(C)OC(C)=O`, the “activity change, negative = cytotoxicity” value is -9.93% (inactive).

On to `O=S1OCCO1`, for which the “activity change, negative = cytotoxicity” value is 3.98% (inactive).

Regarding `C1COCO1`, the “activity change, negative = cytotoxicity” value is 5.9% (inactive).

For `CC(=O)Nc1ccccc1C`, the “activity change, negative = cytotoxicity” value was -20.6% (inactive).

With `COc1cc2[nH]c(=O)[nH]c(=O)c2cc1OC`, the “activity change, negative = cytotoxicity” value was -0.885% [at 35.3 µM] (inactive).

In the case of `N#C/C(=C1/SC[C@@H](c2ccc(Cl)cc2Cl)S1)n1ccnc1`, the “activity change, negative = cytotoxicity” value is -2.92% [at 35.3 µM] (inactive).

A further experiment can be described thus: qHTS assay to identify small molecule agonists of H2AX (AID 1224845; active = well fitted activation curve with a large enough effect in the signal ratio in the repeat runs, not every such curve was filed as active; the % refers to the signal ratio). The settings on record: CHO-K1 phospho-H2AX Ser139 HTRF, 3 h; series mostly up to 154 µM; activation (H2AX phosphorylation): at the top concentration. Put shortly:
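Wild-type CHO-K1 cells plated overnight, then exposed 3 hr at 37C to compounds at 15 concentrations (0.76% DMSO). Lysed, then HTRF anti-pH2AX(S139)-cryptate/anti-H2AX-d2 detection after 24 hr at room temperature; emissions 665 and 620 nm.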
For orientation: Quantitative high-throughput screening tests each substance at several concentrations.
On to `CNC(=O)N(c1ccccc1)c1ccccc1`, for which the “activation (H2AX phosphorylation)” value was 0.458% (inactive).

For the molecule `CC1(C)C(=O)N(Br)C(=O)N1Cl`, the “activation (H2AX phosphorylation)” value was 6.48% (inactive).

For `CCCCCCCCSCCO`, the “activation (H2AX phosphorylation)” value is -2.15% (inactive).

Turning to `CC#N`, the “activation (H2AX phosphorylation)” value is 5.36% (inactive).

Regarding `NC(=O)Nc1ccc(Cl)cc1`, the “activation (H2AX phosphorylation)” value was -1.79% (inactive).

For the molecule `OC/C(Br)=C(\Br)CO`, the “activation (H2AX phosphorylation)” value was -0.519% (inactive).

Regarding `CC1=CC(=O)CC(C)(C)C1(O)/C=C/C(C)=C\C(=O)O` (stereo not drawn), the “activation (H2AX phosphorylation)” value is 0.259% (inactive).

As for `CCCOC(=O)c1ccc(N)cc1`, the “activation (H2AX phosphorylation)” value was 0.0979% [at 70.9 µM] (inactive).

In the case of `CCCCC(CC)CNCC(CC)CCCC` (stereo not drawn), the “activation (H2AX phosphorylation)” value was -0.0477% (inactive).

For `O=C(CCC1CCN(Cc2ccccc2)CC1)c1ccc2c(c1)NCCCC2`, the “activation (H2AX phosphorylation)” value was -1.39% [at 70.9 µM] (inactive).

As for `CC(=O)OCC(=O)[C@H]1CC[C@H]2[C@@H]3CCC4=CC(=O)CC[C@]4(C)[C@H]3CC[C@]12C`, the “activation (H2AX phosphorylation)” value was -4.82% [at 70.9 µM] (inactive).

As to `COC(=O)c1cc(Cl)ccc1NS(=O)(=O)C(F)(F)F`, the “activation (H2AX phosphorylation)” value is -2.77% [at 70.9 µM] (inactive).

`CC(=O)CC(c1ccc([N+](=O)[O-])cc1)c1c(O)c2ccccc2oc1=O` (stereo not drawn): the “activation (H2AX phosphorylation)” value was 0.468% [at 70.9 µM] (inactive).

In the case of `CCOC(=O)c1ccccc1OC`, the “activation (H2AX phosphorylation)” value is -1.09% (inactive).

Turning to `c1cnc2c(n1)CCCC2`, the “activation (H2AX phosphorylation)” value was -1.43% (inactive).

With `CO[C@H]1O[C@H](CO)[C@@H](O)[C@H](O)[C@H]1O`, the “activation (H2AX phosphorylation)” value was -2.78% (inactive).

As to `O=C(/C=C/c1ccccc1)OCCCc1ccccc1`, the “activation (H2AX phosphorylation)” value was -1.64% (inactive).

In the case of `C=CCCCCCCCCCCCCCCCC`, the activation (H2AX phosphorylation) was -2.87% [at 14 µM] (inactive).

Regarding `CCCCC(=O)O[C@]1(C(=O)CO)CC[C@H]2[C@@H]3CCC4=CC(=O)CC[C@]4(C)[C@H]3[C@@H](O)C[C@@]21C`, the “activation (H2AX phosphorylation)” value is -2.69% [at 70.9 µM] (inactive).

For the molecule `NC(=O)N(O)[C@@H]1C=C[C@H](Oc2cccc(Oc3ccc(F)cc3)c2)C1`, the “activation (H2AX phosphorylation)” value was -0.662% (inactive).

For `CC1CC(O)CC(C)(C)C1` (stereo not drawn), the “activation (H2AX phosphorylation)” value is 0.0856% (inactive).

Take `N#C[C@@H]1C[C@@H]2C[C@@H]2N1C(=O)[C@@H](N)C12CC3CC(CC(O)(C3)C1)C2`: the “activation (H2AX phosphorylation)” value is 0.146% [at 70.9 µM] (inactive).

Take `O=Cc1c(Cl)cccc1Cl`: the “activation (H2AX phosphorylation)” value was 0.797% (inactive).

On to `CC1(C)O[C@@H]2C[C@H]3[C@@H]4CCC5=CC(=O)C=C[C@]5(C)[C@H]4[C@@H](O)C[C@]3(C)[C@]2(C(=O)CO)O1`, for which the “activation (H2AX phosphorylation)” value is -0.527% [at 70.9 µM] (inactive).

Regarding `CCCCCCCCCCCCCCCCBr`, the activation (H2AX phosphorylation) is -0.41% [at 31.6 µM] (inactive).

Consider `CCCCCCOC(=O)C(C)C`, for which the “activation (H2AX phosphorylation)” value is 0.596% (inactive).

Turning to `COC(=O)c1cc(S(N)(=O)=O)ccc1OC`, the “activation (H2AX phosphorylation)” value was -0.0722% [at 70.9 µM] (inactive).

For the molecule `C=CC(C)(O)CCCC(C)CCCC(C)CCCC(C)C` (stereo not drawn), the “activation (H2AX phosphorylation)” value was -0.178% (inactive).

For `CN1C(=O)CC(C)(c2ccccc2)C1=O` (stereo not drawn), the “activation (H2AX phosphorylation)” value is -3.36% [at 70.9 µM] (inactive).

In the case of `C[C@]12CCC(=O)C=C1C=C[C@@H]1[C@@H]2CC[C@@]2(C)[C@H]1CC[C@@]21CCC(=O)O1`, the “activation (H2AX phosphorylation)” value was -4.36% [at 70.9 µM] (inactive).

With `Cc1occc1C(=O)Nc1ccc(C(=O)N2CCC(F)(F)/C(=C\C(=O)N3CCC(N4CCCCC4)CC3)c3ccccc32)cc1`, the “activation (H2AX phosphorylation)” value was -2.44% [at 70.9 µM] (inactive).

For `CCCC1C(CC)=CC(CC)=CN1c1ccccc1` (stereo not drawn), the “activation (H2AX phosphorylation)” value is -1.38% (inactive).

Regarding `CC(=O)[C@H]1CC[C@H]2[C@@H]3C[C@H](C)C4=CC(=O)CC[C@]4(C)[C@H]3[C@@H](O)C[C@]12C`, the “activation (H2AX phosphorylation)” value is -2.69% [at 70.9 µM] (inactive).

For `C=CC(=C)CCCC(C)(C)OC(C)=O`, the “activation (H2AX phosphorylation)” value was -0.439% (inactive).

Take `O=S1OCCO1`: the “activation (H2AX phosphorylation)” value was -1.46% (inactive).

On to `C1COCO1`, for which the “activation (H2AX phosphorylation)” value was -2.31% (inactive).

As for `CC(=O)Nc1ccccc1C`, the “activation (H2AX phosphorylation)” value was 0.365% (inactive).

Take `COc1cc2[nH]c(=O)[nH]c(=O)c2cc1OC`: the “activation (H2AX phosphorylation)” value was -3.44% [at 70.9 µM] (inactive).

Turning to `N#C/C(=C1/SC[C@@H](c2ccc(Cl)cc2Cl)S1)n1ccnc1`, the “activation (H2AX phosphorylation)” value is 1.09% [at 70.9 µM] (inactive).
